# Reference: PMC7862700, “An all-to-all approach to the identification of sequence-specific readers for epigenetic DNA modifications on cytosine”
# Experiments:
# Test in all cases: DAPPL (digital affinity profiling via proximity ligation, sequencing); 10 mM Tris-HCl pH 7.5, 50 mM NaCl, 1 mM DTT, 4% glycerol, room temperature, 30 min; GST-TFs on glutathione beads, 16-mer random dsDNA library, 0.1% formaldehyde crosslink after washing; high values mean tight binding
# FLI1 = target: T1, FLI1 (Homo sapiens, UniProt Q01543 1-452); details: protein: recombinant; tags: N-terminal GST; dsDNA, one strand shown
# T1 sequence: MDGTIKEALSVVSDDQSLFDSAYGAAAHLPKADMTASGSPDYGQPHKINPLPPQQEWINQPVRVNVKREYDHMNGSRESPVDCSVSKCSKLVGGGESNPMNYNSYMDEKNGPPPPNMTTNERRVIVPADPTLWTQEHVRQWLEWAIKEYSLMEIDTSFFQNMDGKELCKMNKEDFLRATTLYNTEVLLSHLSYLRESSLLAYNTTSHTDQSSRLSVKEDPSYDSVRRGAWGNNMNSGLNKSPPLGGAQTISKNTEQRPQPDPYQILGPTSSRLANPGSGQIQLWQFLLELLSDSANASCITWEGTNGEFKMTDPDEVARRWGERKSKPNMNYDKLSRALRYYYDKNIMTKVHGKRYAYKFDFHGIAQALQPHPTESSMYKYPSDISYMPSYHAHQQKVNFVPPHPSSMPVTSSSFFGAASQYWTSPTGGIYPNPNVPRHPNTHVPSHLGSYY
# In short: (§1)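 A tag-only sample was pooled with DNA-barcoded human transcription factors that had been expressed in yeast as GST fusions and captured on glutathione beads. The pools were incubated for 30 min at room temperature with 200 nmole of a random double-stranded 16-mer DNA library in Tris/NaCl/DTT/glycerol buffer, then washed, crosslinked with 0.1% formaldehyde, proximity-ligated (BsaI/T4 ligase, 1 h, 37 °C), PCR-amplified and sequenced on an Illumina NextSeq500. Binding signal is each hexamer's read frequency for a factor divided by its frequency for the tag-only sample.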
# ELK1 = target: T2, ELK1 (Homo sapiens, UniProt P19419 1-428); details: protein: recombinant; tags: N-terminal GST; dsDNA, one strand shown
# T2 sequence: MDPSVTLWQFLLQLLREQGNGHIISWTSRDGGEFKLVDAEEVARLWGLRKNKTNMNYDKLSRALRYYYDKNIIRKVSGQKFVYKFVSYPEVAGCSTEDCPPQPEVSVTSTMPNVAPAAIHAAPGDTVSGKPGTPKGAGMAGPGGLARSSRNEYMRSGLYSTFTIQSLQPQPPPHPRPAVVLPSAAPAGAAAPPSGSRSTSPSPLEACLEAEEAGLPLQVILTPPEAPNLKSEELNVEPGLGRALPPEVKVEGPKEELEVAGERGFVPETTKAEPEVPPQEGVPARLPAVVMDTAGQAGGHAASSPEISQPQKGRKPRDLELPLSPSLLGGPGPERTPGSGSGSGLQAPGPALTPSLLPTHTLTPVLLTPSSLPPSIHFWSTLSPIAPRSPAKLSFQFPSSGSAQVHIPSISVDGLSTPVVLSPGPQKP
# In short: as §1
# GABPA = target: T3, GABPA (Homo sapiens, UniProt Q06546 1-454); details: protein: recombinant; tags: N-terminal GST; dsDNA, one strand shown
# T3 sequence: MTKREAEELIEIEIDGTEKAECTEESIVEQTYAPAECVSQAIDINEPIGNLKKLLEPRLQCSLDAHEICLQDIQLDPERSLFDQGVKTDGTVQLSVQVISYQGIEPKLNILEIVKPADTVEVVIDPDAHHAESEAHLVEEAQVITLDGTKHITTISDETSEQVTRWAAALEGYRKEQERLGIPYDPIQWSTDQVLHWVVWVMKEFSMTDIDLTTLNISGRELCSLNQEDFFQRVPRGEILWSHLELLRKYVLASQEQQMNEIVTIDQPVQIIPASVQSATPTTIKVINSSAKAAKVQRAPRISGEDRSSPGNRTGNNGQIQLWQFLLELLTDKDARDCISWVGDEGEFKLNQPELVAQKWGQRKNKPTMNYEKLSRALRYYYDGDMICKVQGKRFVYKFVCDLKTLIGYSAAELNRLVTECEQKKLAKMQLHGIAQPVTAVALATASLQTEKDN
# In short: as §1
# ERG = target: T4, ERG (Homo sapiens, UniProt P11308 1-479); details: protein: recombinant; tags: N-terminal GST; dsDNA, one strand shown
# T4 sequence: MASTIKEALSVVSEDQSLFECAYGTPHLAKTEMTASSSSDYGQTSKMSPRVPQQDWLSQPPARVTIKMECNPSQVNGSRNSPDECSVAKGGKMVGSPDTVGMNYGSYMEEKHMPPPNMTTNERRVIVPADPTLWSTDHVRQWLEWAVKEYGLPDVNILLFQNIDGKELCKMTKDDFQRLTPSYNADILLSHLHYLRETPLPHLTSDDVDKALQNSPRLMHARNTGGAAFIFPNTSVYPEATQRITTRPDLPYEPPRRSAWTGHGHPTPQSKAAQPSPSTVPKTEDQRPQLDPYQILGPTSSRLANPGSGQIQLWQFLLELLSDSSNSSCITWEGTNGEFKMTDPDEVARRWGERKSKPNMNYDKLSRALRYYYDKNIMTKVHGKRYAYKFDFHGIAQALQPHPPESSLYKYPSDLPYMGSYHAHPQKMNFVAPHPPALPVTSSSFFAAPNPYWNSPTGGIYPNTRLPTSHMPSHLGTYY
# In short: as §1
# ELF1 = ELF1 (Homo sapiens, UniProt P32519 1-619); details: protein: recombinant; tags: N-terminal GST; dsDNA, one strand shown
# Sequence of ELF1 (P32519 whole entry): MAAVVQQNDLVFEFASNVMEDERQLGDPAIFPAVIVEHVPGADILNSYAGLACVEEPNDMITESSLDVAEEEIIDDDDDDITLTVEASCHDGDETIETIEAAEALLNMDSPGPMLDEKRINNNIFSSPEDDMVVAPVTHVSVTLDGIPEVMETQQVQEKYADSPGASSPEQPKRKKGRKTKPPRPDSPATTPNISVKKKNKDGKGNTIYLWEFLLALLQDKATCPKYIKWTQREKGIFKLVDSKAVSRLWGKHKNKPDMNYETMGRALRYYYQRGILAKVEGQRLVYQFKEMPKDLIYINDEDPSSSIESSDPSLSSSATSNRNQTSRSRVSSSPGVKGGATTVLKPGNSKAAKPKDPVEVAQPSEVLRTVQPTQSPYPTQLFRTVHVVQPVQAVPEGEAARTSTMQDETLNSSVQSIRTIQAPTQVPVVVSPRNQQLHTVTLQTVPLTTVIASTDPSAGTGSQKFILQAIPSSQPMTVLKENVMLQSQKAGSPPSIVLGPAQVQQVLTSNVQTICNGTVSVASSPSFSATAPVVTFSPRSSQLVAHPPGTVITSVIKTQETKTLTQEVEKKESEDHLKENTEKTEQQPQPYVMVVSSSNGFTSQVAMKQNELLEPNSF
# In short: as §1
# EHF = target: T5, EHF (Homo sapiens, UniProt Q9NZC4 1-300); details: protein: recombinant; tags: N-terminal GST; dsDNA, one strand shown
# T5 sequence: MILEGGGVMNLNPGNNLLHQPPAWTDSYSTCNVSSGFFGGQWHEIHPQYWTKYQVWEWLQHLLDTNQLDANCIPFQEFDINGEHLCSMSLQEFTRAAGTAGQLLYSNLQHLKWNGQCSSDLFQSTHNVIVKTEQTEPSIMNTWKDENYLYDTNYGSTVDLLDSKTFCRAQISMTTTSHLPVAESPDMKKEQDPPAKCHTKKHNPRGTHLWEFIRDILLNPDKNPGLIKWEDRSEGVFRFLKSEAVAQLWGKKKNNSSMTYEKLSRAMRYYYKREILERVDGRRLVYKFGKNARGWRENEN
# In short: as §1
# SPI1 = SPI1 (Homo sapiens, UniProt P17947 1-270); details: protein: recombinant; tags: N-terminal GST; dsDNA, one strand shown
# In short: as §1
# SPIB = SPIB (Homo sapiens, UniProt Q01892 1-262); details: protein: recombinant; tags: N-terminal GST; dsDNA, one strand shown
# Sequence of SPIB (Q01892 whole entry): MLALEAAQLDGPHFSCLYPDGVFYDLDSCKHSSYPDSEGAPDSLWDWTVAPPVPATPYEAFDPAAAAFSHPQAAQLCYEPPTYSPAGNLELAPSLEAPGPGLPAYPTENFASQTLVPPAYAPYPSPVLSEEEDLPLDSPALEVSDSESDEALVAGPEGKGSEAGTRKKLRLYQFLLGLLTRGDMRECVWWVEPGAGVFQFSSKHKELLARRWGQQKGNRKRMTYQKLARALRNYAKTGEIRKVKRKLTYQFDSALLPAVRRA
# In short: as §1
# ELK3 = target: T6, ELK3 (Homo sapiens, UniProt P41970 1-407); details: protein: recombinant; tags: N-terminal GST; dsDNA, one strand shown
# T6 sequence: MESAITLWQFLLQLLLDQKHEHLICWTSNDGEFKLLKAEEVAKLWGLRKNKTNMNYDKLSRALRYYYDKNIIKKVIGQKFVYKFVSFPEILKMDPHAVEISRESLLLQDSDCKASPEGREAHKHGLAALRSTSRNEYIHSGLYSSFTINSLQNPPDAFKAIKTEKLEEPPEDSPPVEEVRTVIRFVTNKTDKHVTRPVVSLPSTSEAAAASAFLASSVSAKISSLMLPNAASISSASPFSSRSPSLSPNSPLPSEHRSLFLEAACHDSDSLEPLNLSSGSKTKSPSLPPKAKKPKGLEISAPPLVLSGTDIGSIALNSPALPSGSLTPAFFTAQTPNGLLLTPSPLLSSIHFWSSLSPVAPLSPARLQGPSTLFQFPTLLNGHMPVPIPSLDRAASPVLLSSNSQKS
# In short: as §1
# FEV = target: T7, FEV (Homo sapiens, UniProt Q99581 1-238); details: protein: recombinant; tags: N-terminal GST; dsDNA, one strand shown
# T7 sequence: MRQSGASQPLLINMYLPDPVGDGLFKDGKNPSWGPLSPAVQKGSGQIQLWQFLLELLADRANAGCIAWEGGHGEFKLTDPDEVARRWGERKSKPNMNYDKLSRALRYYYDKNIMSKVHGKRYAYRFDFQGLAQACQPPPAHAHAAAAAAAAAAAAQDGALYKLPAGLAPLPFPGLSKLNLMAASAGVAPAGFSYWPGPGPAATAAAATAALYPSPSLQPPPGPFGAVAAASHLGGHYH
# In short: as §1
# ETV5 = ETV5 (Homo sapiens, UniProt P41161 1-510); details: protein: recombinant; tags: N-terminal GST; dsDNA, one strand shown
# Sequence of ETV5 (P41161 whole entry): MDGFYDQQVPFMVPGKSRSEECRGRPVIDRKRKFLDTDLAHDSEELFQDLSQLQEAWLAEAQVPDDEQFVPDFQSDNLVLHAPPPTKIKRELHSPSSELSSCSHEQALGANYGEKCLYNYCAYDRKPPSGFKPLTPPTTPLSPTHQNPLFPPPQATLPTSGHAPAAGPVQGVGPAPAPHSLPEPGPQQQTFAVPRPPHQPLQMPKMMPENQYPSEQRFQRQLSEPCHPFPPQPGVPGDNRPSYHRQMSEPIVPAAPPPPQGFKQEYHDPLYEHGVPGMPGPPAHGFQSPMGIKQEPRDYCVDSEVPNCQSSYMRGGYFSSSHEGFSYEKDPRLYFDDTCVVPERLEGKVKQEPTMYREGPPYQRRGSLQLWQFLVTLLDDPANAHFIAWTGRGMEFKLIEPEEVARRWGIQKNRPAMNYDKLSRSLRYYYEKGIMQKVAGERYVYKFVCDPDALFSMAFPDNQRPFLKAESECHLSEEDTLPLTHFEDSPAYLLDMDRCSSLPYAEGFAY
# In short: as §1
# HSF1 = HSF1 (Homo sapiens, UniProt Q00613 1-529); details: protein: recombinant; tags: N-terminal GST; chain copies: 3; dsDNA, one strand shown
# Sequence of HSF1 (Q00613 whole entry): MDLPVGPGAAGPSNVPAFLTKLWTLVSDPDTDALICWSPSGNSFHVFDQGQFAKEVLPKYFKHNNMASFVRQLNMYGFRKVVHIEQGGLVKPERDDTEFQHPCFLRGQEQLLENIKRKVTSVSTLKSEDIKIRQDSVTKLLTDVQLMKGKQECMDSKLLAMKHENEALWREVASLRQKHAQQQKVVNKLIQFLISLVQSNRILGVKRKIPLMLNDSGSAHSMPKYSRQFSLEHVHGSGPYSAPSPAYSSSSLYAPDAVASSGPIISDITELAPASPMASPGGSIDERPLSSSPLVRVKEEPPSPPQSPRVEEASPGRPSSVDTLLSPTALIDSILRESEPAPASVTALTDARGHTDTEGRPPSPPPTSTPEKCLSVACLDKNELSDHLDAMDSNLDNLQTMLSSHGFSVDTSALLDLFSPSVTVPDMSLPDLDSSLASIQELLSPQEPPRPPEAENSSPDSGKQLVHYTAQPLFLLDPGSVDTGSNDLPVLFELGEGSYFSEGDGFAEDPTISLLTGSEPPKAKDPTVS
# In short: as §1
# SPIC = target: T8, SPIC (Homo sapiens, UniProt Q8N5J4 1-248); details: protein: recombinant; tags: N-terminal GST; dsDNA, one strand shown
# T8 sequence: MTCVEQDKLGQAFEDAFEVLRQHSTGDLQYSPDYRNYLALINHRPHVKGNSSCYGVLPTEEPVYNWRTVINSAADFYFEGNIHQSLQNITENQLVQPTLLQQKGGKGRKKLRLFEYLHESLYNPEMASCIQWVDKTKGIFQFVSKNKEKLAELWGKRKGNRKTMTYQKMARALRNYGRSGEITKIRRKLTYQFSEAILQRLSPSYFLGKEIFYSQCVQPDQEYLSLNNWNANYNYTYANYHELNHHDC
# In short: as §1
# ELF4 = ELF4 (Homo sapiens, UniProt Q99607 1-663); details: protein: recombinant; tags: N-terminal GST; dsDNA, one strand shown
# Sequence of ELF4 (Q99607 whole entry): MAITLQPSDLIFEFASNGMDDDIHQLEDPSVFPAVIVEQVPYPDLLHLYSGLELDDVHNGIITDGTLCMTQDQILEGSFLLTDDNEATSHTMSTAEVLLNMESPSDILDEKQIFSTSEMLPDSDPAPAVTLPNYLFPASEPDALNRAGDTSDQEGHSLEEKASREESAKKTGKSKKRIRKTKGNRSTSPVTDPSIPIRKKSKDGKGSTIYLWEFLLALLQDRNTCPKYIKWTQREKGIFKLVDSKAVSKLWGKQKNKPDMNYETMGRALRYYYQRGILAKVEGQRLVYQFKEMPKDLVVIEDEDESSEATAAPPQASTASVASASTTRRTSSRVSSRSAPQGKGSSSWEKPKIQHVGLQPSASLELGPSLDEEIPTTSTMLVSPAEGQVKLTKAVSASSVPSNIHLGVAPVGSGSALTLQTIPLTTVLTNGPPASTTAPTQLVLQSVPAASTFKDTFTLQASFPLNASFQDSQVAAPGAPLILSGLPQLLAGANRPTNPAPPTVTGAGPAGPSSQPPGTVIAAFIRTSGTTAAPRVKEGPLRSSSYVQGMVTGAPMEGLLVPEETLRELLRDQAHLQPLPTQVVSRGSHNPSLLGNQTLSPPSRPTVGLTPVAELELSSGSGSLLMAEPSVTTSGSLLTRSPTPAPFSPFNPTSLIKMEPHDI
# In short: as §1
# ELK4 = target: T9, ELK4 (Homo sapiens, UniProt P28324-2 1-405); details: protein: recombinant; tags: N-terminal GST; dsDNA, one strand shown
# T9 sequence: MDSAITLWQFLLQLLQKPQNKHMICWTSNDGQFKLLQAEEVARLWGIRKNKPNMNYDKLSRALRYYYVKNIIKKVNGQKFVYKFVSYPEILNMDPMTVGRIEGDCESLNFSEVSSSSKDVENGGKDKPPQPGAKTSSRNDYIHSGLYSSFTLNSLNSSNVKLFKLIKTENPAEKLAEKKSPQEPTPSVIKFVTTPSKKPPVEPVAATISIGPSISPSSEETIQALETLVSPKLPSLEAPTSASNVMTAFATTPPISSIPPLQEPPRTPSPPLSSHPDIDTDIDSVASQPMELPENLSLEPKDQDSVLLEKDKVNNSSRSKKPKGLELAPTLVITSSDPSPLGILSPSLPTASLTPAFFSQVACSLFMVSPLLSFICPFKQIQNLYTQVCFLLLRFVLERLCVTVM
# In short: as §1
# ETV2 = target: T10, ETV2 (Homo sapiens, UniProt O00321 1-342); details: protein: recombinant; tags: N-terminal GST; dsDNA, one strand shown
# T10 sequence: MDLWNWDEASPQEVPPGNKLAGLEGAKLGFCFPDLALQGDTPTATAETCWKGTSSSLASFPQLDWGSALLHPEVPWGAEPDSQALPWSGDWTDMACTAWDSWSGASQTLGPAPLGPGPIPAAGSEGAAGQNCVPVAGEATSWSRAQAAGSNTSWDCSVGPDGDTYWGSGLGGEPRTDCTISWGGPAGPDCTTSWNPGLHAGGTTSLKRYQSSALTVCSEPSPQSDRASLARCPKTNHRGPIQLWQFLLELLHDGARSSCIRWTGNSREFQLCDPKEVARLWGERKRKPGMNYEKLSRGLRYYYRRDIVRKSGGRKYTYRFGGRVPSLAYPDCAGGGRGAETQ
# In short: as §1
# ELF3 = target: T11, ELF3 (Homo sapiens, UniProt P78545 1-371); details: protein: recombinant; tags: N-terminal GST; dsDNA, one strand shown
# T11 sequence: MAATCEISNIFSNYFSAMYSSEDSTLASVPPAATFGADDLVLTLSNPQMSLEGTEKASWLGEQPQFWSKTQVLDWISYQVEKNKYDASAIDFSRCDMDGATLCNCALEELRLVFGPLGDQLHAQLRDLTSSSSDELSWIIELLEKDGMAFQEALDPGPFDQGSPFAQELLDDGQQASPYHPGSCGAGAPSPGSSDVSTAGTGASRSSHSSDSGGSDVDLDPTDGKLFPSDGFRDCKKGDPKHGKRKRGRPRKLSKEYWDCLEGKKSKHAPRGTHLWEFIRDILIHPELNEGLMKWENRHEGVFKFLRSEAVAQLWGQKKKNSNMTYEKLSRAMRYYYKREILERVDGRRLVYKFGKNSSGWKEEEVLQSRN
# In short: as §1
# CRX = CRX (Homo sapiens, UniProt O43186 1-299); details: protein: recombinant; tags: N-terminal GST; dsDNA, one strand shown
# Sequence of CRX (O43186 whole entry): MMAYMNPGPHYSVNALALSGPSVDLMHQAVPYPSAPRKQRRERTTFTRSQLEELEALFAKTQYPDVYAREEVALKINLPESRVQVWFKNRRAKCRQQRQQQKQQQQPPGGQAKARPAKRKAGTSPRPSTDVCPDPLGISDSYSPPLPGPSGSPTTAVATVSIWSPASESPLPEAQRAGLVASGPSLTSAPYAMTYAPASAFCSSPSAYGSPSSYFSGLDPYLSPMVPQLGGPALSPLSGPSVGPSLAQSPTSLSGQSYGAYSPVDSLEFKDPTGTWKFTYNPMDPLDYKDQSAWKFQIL
# In short: as §1
# ETV1 = ETV1 (Homo sapiens, UniProt P50549 1-477); details: protein: recombinant; tags: N-terminal GST; dsDNA, one strand shown
# Sequence of ETV1 (P50549 whole entry): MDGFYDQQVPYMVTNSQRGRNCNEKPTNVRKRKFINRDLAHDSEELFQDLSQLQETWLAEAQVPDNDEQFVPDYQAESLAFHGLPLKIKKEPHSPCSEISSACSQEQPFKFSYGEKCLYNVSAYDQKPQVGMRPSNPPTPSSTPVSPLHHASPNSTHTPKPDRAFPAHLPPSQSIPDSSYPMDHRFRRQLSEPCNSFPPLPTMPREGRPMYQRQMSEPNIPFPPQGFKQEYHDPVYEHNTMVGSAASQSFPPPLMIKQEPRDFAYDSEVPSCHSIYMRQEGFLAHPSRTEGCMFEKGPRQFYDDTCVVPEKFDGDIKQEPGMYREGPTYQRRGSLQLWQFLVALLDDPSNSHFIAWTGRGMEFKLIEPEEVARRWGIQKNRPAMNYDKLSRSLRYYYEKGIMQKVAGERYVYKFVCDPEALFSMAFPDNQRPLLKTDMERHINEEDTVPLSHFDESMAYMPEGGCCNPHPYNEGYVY
# In short: as §1
sequence,measurement,setting,value
GTTAAT,binding signal,FLI1,"1.14 fold enrichment (6-mer frequency, TF over GST control)"
same,binding signal,ELK1,"1.19 fold enrichment (6-mer frequency, TF over GST control)"
same,binding signal,GABPA,"1.06 fold enrichment (6-mer frequency, TF over GST control)"
same,binding signal,ERG,"1.1 fold enrichment (6-mer frequency, TF over GST control)"
same,binding signal,ELF1,"1.03 fold enrichment (6-mer frequency, TF over GST control)"
same,binding signal,EHF,"1.16 fold enrichment (6-mer frequency, TF over GST control)"
same,binding signal,SPI1,"1.1 fold enrichment (6-mer frequency, TF over GST control)"
same,binding signal,SPIB,"1.15 fold enrichment (6-mer frequency, TF over GST control)"
same,binding signal,ELK3,"1.12 fold enrichment (6-mer frequency, TF over GST control)"
same,binding signal,FEV,"1.08 fold enrichment (6-mer frequency, TF over GST control)"
same,binding signal,ETV5,"1.17 fold enrichment (6-mer frequency, TF over GST control)"
same,binding signal,HSF1,"1.6 fold enrichment (6-mer frequency, TF over GST control)"
same,binding signal,SPIC,"1.11 fold enrichment (6-mer frequency, TF over GST control)"
same,binding signal,ELF4,"1.14 fold enrichment (6-mer frequency, TF over GST control)"
same,binding signal,ELK4,"1.05 fold enrichment (6-mer frequency, TF over GST control)"
same,binding signal,ETV2,"1.18 fold enrichment (6-mer frequency, TF over GST control)"
same,binding signal,ELF3,"1.09 fold enrichment (6-mer frequency, TF over GST control)"
same,binding signal,CRX,"2.41 fold enrichment (6-mer frequency, TF over GST control)"
same,binding signal,ETV1,"1 fold enrichment (6-mer frequency, TF over GST control)"
